Cy5 interf NS3h = Cy5 fluorescence interference, HCV helicase counter-screen. Cy5-dT15 DNA with NS3h; actives lie on both sides; signal over control mean, under 1 quenches. fluorescence interference ratio at 100 µM. 16,000 tested, 6% active. AID 720488;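 active means compound fluorescence over control fluorescence at most 0.8, a quencher, or at least a set upper limit, an enhancer; inactive means ratio between 0.8 and the set upper limit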
HCV NS3h FP = hepatitis C NS3 helicase inhibition, primary screen | NS3h Cy5-dT15 DNA binding, fluorescence polarization | inhibition, % at 100 µM | 16,000 tested, 1.6% active | AID 687043;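 active means inhibition above the average over every tested compound plus 3 SD, cut at about 40% in these data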
* hit, by the source's call. Sampled rows, rich in hits. Any-hit rate of the full collection: about 7.6%.

SMILES | Cy5 interf NS3h | HCV NS3h FP
COc1ccc(NC(=O)CSc2ccccn2)cc1 | 1 | -14
O=C(N/N=C\c1cc([N+](=O)[O-])ccc1O)/C(=C/c1cccs1)NC(=O)c1ccccc1 | 0.99 | 6
O=[N+]([O-])c1ccc(Cl)cc1NCCc1ccccc1 | 0.79* | 18
Cc1ccnc(N2C(=O)C3C4c5ccccc5C(c5ccccc54)C3C2=O)c1 (stereo unspecified) | 1 | 7
COc1ccc(NC(=O)/C(C#N)=C/c2cc(C)n(-c3ccc(C)c([N+](=O)[O-])c3)c2C)cc1 | 1 | 7
CN(C)C(=O)NC(NC(=O)N(C)C)C(=O)c1ccccc1 | 0.91 | 8
O=C(Nc1ccc(Oc2ccccc2)cc1)C(F)(F)F | 0.78* | 14
Cc1ccc2nc3nc(C)cc(C)c3c(N)c2c1 | 0.71* | -5
O=C(Nc1ccc2nn(-c3ccccc3)nc2c1)c1ccc(Cl)c([N+](=O)[O-])c1 | 0.44* | -8
COc1ccc(N2C(=O)/C(=C\c3ccc(OC)c(O)c3)SC2=S)cc1 | 1 | 1
CCCc1cc(=O)n2[nH]c(-c3ccc(F)cc3)cc2n1 | 0.87 | 0
CCc1ccccc1NC(=O)C(CC)c1ccccc1 (stereo unspecified) | 1 | 12
Cc1ccc(-c2nc3ccccc3o2)cc1NC(=O)c1cccc(Br)c1 | 1 | -9
COC(=O)c1ccccc1NC(=O)COc1ccc(Br)cc1 | 0.96 | 12
CS(=O)(=O)N1CCN(Cc2ccncc2)CC1 | 0.68* | -12
CCOc1ccc(-c2cc(C)n3nc(C(N)=O)cc3n2)cc1 | 0.63* | 6
CCOC(=O)C1=C(C)N(CCOC)C(=O)/C1=C\c1sccc1C | 0.96 | 12
Cc1ccc(C(=O)N2N=C(c3ccccc3)CC2(O)C(F)(F)F)cc1 (stereo unspecified) | 0.92 | 14
CC(=O)c1ccc(NC(=O)C2CC(=O)N(c3cc(C)ccc3C)C2)cc1 (stereo unspecified) | 0.97 | 0
CN(c1ccccc1)c1ccc(C=C2C(=O)NC(=O)NC2=O)cc1 | 1.1 | 46*
CC(=O)C(C1=NC(C)(C)Cc2cc(C)c(C)cc21)c1ccccc1 (stereo unspecified) | 0.96 | 18
CC(=O)C(C(=O)c1ccccc1)C1(O)C(=O)Nc2ccccc21 (stereo unspecified) | 0.79* | -3
Cc1cccc(/C(N)=N\OC(=O)COc2ccc(Cl)cc2)c1 | 1.1 | 14
O=C1S/C(=C\c2ccc(Br)o2)C(=O)N1c1ccc(Cl)cc1 | 0.91 | 4
COc1cc(/C=C2/C(C)=C(C#N)c3nc(N)c(C#N)c(C)c32)c([N+](=O)[O-])cc1OC | 0.97 | 47*
SMILES | Cy5 interf NS3h | HCV NS3h FP
Cc1nc2cc(-c3ccccc3Cl)[nH]n2c(=O)c1Cl | 1.1 | 12
CCOc1ccc(/C=C2\C(=O)NC(=O)N(c3cccc(Br)c3)C2=O)cc1Cl | 1.2* | 13
O=C(NC(Cc1ccccc1)C(=O)Nc1ccccc1)OCc1ccccc1 (stereo unspecified) | 0.68* | 5
O=C(Nc1ccccc1C(=O)Nc1ccccn1)c1ccco1 | 1.1 | 42*
O=C(NCc1cccnc1)c1cnn2c(C(F)(F)F)cc(-c3ccc4c(c3)OCO4)nc12 | 1.1 | 5
COc1ccc(N(CC(=O)Nc2ccccc2Br)S(C)(=O)=O)c(OC)c1 | 0.98 | 7
O=C(Nc1cccc(C(F)(F)F)c1)c1nn2c(c1Br)NC(c1cccs1)CC2C(F)(F)F (stereo unspecified) | 1 | 12
O=C(COc1ccc(Cl)cc1)Nc1cc([N+](=O)[O-])ccc1F | 0.88 | 10
O=[N+]([O-])c1cccc(C2=Nc3ccc([N+](=O)[O-])cc3ON2)c1 | 0.74* | 2
O=C(/C=C/c1ccco1)Nc1ccc(Br)cn1 | 0.95 | -2
CN(C)c1ccc(/C=C2\C(=O)c3cccc([N+](=O)[O-])c3C2=O)cc1 | 0.94 | 49*
CCN(C(=O)c1ccccc1Cl)c1ccccc1 | 0.67* | 7
CCOC(=O)Cc1cc(-c2ccccc2)nc2ccc3ccccc3c12 | 1 | 2
CC1(C)C(c2cccs2)=[N+]([O-])C2(CCCCC/C2=N/NC(N)=S)N1O (stereo unspecified) | 1 | 0
O=[N+]([O-])c1ccc(Cl)c(/C=N\N2CCN(c3ccccc3)CC2)c1 | 1 | 12
O=C(O)COc1ccc(N2C(=O)c3c(Cl)c(Cl)c(Cl)c(Cl)c3C2=O)cc1 | 0.95 | 10
O=C1ON=C(c2ccc(Cl)cc2)/C1=C/c1ccccc1Cl | 0.94 | 9
Cn1c(-c2nc3ccccc3n2C)nc2ccccc21 | 0.94 | 5
Cc1c(Cl)cccc1NC1CS(=O)(=O)CC1O (stereo unspecified) | 1.1 | 3
N/N=C1\NC(=O)C(Cc2cccc([N+](=O)[O-])c2)S1 (stereo unspecified) | 1.1 | 10
CCOc1cc(C=C2C(=O)NC(=O)NC2=O)ccc1OCCOc1ccccc1C | 1 | 7
COc1ccccc1NCn1nnc2ccccc21 | 0.87 | -10
Cc1ccccc1NC(=O)/C(=C\c1cccs1)NC(=O)c1ccc(C(C)(C)C)cc1 | 1 | -1
O=C(CN(c1ccccc1)S(=O)(=O)c1ccccc1[N+](=O)[O-])Nc1cccc(Cl)c1 | 1 | -6
O=C(O)CN1C(=O)S/C(=C/C(Cl)=C/c2ccc([N+](=O)[O-])cc2)C1=O | 1.1 | 11
SMILES | Cy5 interf NS3h | HCV NS3h FP
CN1C(=O)C(=Cc2ccc(OCc3ccccc3F)cc2)C(=O)N(C)C1=O | 1 | 5
COCc1cc(CN2CCC(C)CC2)c(O)c2ncccc12 | 0.98 | 7
CCOc1ccccc1NC(=O)c1c(NC(=O)C(F)(F)F)sc2c1CCCCC2 | 1.2* | 33
COCCNC(=O)Nc1ccc2nccnc2c1 | 1 | 3
CC(=O)c1ccc(-n2c(C)ccc2-c2ccccc2)cc1 | 1 | 6
Cc1nc(C=C2C(=O)C=Cc3ccccc32)c(O)o1 | 1.1 | -2
O=C(Nc1ccccc1C(=O)Nc1ccccn1)c1ccccc1F | 0.95 | 9
COc1ccccc1NC(=O)/C(=C/c1cccc([N+](=O)[O-])c1)NC(=O)c1ccccc1 | 0.94 | 2
O=[N+]([O-])c1ccc(CSc2nnc(-c3cccc(F)c3)n2-c2ccccc2)cc1 | 0.79* | 4
COc1cc(C(=O)c2cc(Br)ccc2NC(=O)COc2ccccc2)cc(OC)c1OC | 0.99 | 21
O=C(Nc1ccc(S(=O)(=O)N2CCCCCC2)cc1)C(F)(F)F | 0.77* | 14
CCOC(=O)c1[nH]c(=O)[nH]c1CN1CCOCC1 | 1 | -3
CCN(C(=O)Cc1ccc(Cl)cc1)c1ccccc1C | 1 | 6
COc1ccc(NC(=O)CN(c2cccc([N+](=O)[O-])c2)S(=O)(=O)c2ccccc2)c(OC)c1 | 0.7* | 28
C=CCOC(=O)C1=C(C)NC(C)=C(C(=O)OCC=C)C1c1ccco1 | 0.73* | 29
Cc1ccc(-c2cc(C(F)(F)F)n3nc(C(=O)OC(C)C)cc3n2)cc1 | 0.98 | 4
Cc1ccc(N2C(=O)C3C4C=CC(C5CC45)C3C2=O)cc1Cl (stereo unspecified) | 0.92 | 4
COc1ccccc1N1CCN(/N=C/c2cc(Br)c(O)c(OC)c2)CC1 | 0.89 | 6
O=C(c1ccccc1Br)N1N=C(c2ccccc2)CC1(O)C(F)(F)F (stereo unspecified) | 0.79* | 5
CC(=O)c1ccc(NC(=O)c2ccc3c(c2)OCCO3)cc1 | 0.97 | -4
CC(=O)ON=C1c2cc(S(=O)(=O)N(C)C)ccc2-c2ccc(S(=O)(=O)N(C)C)cc21 | 0.61* | 13
O=C(Nc1ccc(NC(=O)c2ccccc2Br)cc1)c1ccccc1Br | 0.96 | 9
O=C1NC(=O)C(=Cc2ccc(OCc3cccc4ccccc34)cc2)C(=O)N1 | 0.93 | 3

Assay outcomes from PubChem BioAssay.
